Most compounds without a hit are left out; they make up all but 10% or so of the library.
HEK293 tox – kills HEK 293 cells; Potency, µM (highest dose often 115 µM), for the others: top-dose activity change, negative = cytotoxicity, most hits filed as inhibitors; 94,000 tested, 6.6% active; AID 1345083; HEK 293 viability, ATP luminescence (CellTiter-Glo), 48-72 h; further: nearly all actives have a fitted effect of over 60% in size
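qHTS cytotoxicity; HEK 293, 250 cells/well; compound pinned; 48 or 72 hr, 37 degree Celsius, 5% CO2, 95% humidity; CellTiter-Glo, 10 min RT; luminescence (ATP).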
NPR1 antag – antagonists of human natriuretic peptide receptor Npr1. 76,000 tested, 1.6% active. Potency, µM (highest dose often 46.3 µM), for the others: at the top dose activity change, negative = inhibition, most hits filed as inhibitors. P16066. AID 1347048. HEK293 hNpr1 GloSensor cGMP, ANP-stimulated luminescence; calls by dose curve; further: nearly all actives have a fitted effect of over 60% in size
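HEK293 cells stably expressing human Npr1 and cGMP GloSensor pGS-40F, loaded 2 h with 2% GloSensor reagent, given compound 30 min at room temperature. Luminescence read before and 20 min after 0.1 nM hNppA.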
3T3 cytotox – kills NIH 3T3 cells. NIH 3T3 viability, CellTiter-Glo ATP luminescence, 48-72 h. Potency, µM (doses to about 96.7 µM), for inactives: at the top dose activity change, negative = cytotoxicity, usual class: inhibitors. 94,000 tested, 4.3% active; further: nearly all actives have a fitted effect of over 55% in size
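Cytotoxicity was measured by CellTiter-Glo ATP luminescence after 48 or 72 h compound exposure at 37 °C. Mouse NIH 3T3 fibroblasts were seeded at 400 cells/well and dosed by 23 nL pin transfer.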
Luciferase inh – blocks purified firefly luciferase enzyme activity; Potency, µM (top dose mostly 115 µM), usual class: inhibitors; AID 1347043; P08659; purified P. pyralis luciferase, luminescence, biochemical; 76,000 tested, 2.5% active; further: nearly all actives have a fitted effect of over 65% in size
Target sequence (P08659 whole entry, looked up): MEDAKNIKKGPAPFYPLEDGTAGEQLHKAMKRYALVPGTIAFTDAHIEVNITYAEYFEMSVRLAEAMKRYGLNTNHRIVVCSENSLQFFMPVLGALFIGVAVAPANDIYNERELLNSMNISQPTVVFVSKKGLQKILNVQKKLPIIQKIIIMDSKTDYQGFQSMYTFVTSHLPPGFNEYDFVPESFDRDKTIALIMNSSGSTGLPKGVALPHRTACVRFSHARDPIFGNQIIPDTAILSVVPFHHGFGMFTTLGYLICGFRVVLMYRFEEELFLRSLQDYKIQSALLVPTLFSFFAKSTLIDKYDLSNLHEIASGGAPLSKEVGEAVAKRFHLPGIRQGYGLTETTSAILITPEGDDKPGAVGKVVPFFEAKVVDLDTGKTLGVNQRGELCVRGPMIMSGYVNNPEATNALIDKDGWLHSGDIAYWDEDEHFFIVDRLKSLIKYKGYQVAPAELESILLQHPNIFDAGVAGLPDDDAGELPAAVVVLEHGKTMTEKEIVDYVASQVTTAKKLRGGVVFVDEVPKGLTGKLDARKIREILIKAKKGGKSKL
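Purified P. pyralis luciferase (10nM final) in 50mM Tris acetate pH 7.5, 10mM Mg acetate, 0.01% Tween-20, 0.05% BSA with 10uM D-luciferin and 10uM ATP. Compounds titrated qHTS. Luminescence imaged on CCD.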
GPT2 inhibitor – GPT2 alanine aminotransferase inhibition. Q8TD30. Recombinant GPT2, coupled pyruvate oxidase/HRP Amplex Red fluorescence. Potency, µM (doses to about 57.7 µM), inactives show at the top dose activity change, negative = inhibition, most hits filed as inhibitors. 100,000 tested, 0.25% active. AID 1671188; further: nearly all actives have a fitted effect of over 60% in size
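Fluorescence read-out: pyruvate from GPT2 turnover coupled to pyruvate oxidase, HRP and Amplex Red (0.2mM ThPP, 0.2U/mL PO and HRP, 50uM Amplex final). Substrates 250uM a-KG, 2mM L-alanine; enzyme 10ng/uL; 30 min RT.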
The depositor's hits bear a star; i = inactive; ? = inconclusive; . = no result shown; ! = a repeat was not active; [ ] = dose if it differs, or a comment. Unless noted, the call rests on the fitted dose curve; in most records, active means well fitted curve in the direction sought with a large enough effect; inconclusive means small, poorly fitted or top-dose-only effect, or another doubt; inactive means no such curve, though single readings can be large; an effect the other way counts as inactive or inconclusive. On the % scale 0 is the no-effect control and ±100 the full control effect; potency means the concentration at half of the fitted maximal effect.

SMILES | HEK293 tox | NPR1 antag | 3T3 cytotox | Luciferase inh | GPT2 inhibitor
O=C(C1CCCC1)N1CCc2nc(-c3ccc(Cl)cc3)nc(-c3ccccc3)c2C1 | 18µM* | -13% | ? | ? | -4%
CC1=C[C@@H](CNC(=O)COc2ccccc2)[C@H](C(C)C)C[C@H]1Cc1nnc(-c2cncn2C)o1 | 50µM* | -24% | ? | i | 1%
Cc1c(-c2ccccc2)[nH]c2c(CNC(=O)CCn3cnnn3)cc(Cl)cc12 | ? | 2% | ? | ? | -6%
Cc1ccc(C(=O)N2CCC3(CC2)NC(=O)N(c2ccccc2)N3)cc1 | ? | 6% | ? | i | ?
Cc1ccc(C(=O)N2CCC(C(=O)N3CCC(c4nc5ncccc5[nH]4)C3)CC2)cc1 (centres undefined) | 0% | . | -29% | . | -8%
Cc1nc(-c2ccc(Cl)cc2)n(Cc2ccc(F)cc2)c(=O)c1CCO | 20µM* | -6% | ? | i | -7%
O=C(Nc1ccc2c(c1)OCCO2)N1CCCCCC1c1nc(-c2cccnc2)no1 (centres undefined) | -2% | . | ? | . | i
CCC(C)NC(=O)C(NC(=O)c1ccc(OC)cc1)C1CCN(C(=O)c2ccccc2C)CC1 (centres undefined) | 0% | 6% | -12% | i | i
CCc1nc2c(c(-c3ccc(Cl)cc3)n1)CN(Cc1ccc(OC(F)(F)F)cc1)CC2 | ? | -4% | 25µM* | i | i
COc1ccc(CC(=O)N2CCN(C(=O)c3cccc(-c4ccccc4OC)c3)CC2)cc1 | ? | . | ? | . | i
COc1ccccc1-c1cc(C(=O)Nc2cccc(C(F)(F)F)c2)c2cnn(C)c2n1 | 14µM* | . | ? | . | .
CCCCNC(=O)CC(c1cccc(OC)c1OC)c1c[nH]c2ccccc12 (centres undefined) | ? | -19% | ? | i | 4%
COc1ccccc1-c1ccc(CN2CCCC(c3nc4ccc(F)cc4c(=O)[nH]3)C2)cc1 (centres undefined) | 35µM*! | ? | 40µM*! | i | -7%
Cc1ccc(CN2CCC(CN(C)C(=O)c3ccc(C4CCCN4)s3)CC2)o1 (centres undefined) | ? | 3% | ? | i | i
CC1CCN(CC2CCCCCN2C(=O)Nc2ccc3c(c2)OCCO3)CC1 (centres undefined) | ? | -13% | -14% | 16µM* | i
CCCCc1cc(C[C@H]2CNCC[C@H]2CC(=O)Nc2ccccc2)no1 | 63µM* | -9%[70.6 µM] | ? | i | i
COc1ccc(-c2cc(N3CCC(NC(=O)c4ccc5nc[nH]c5c4)CC3)n[nH]2)cc1 | ? | -2% | -15% | i | i
Cc1cc(C)cc(-c2ccc(CN3CCCC3C(=O)NC3CCCC3)cc2)c1 (centres undefined) | 28µM* | . | 22µM* | . | i
COc1cccc(-c2ccccc2NC(=O)C2CCN(CC=C(C)C)CC2)c1 | ? | 4% | 20µM* | i | -17%
CC(=O)N1CCC(Cc2ccc(C(=O)NCc3cc(F)cc(F)c3)cc2)CC1 | ? | . | ? | . | 4%
C=C1CCC2(OC1)OC1CC3C4CC=C5CC(O)CC(O[C@@H]6OC[C@H](OC(=O)C(O)C(C)CC)[C@H](O)[C@H]6O[C@@H]6O[C@@H](C)[C@H](O)[C@@H](O)[C@H]6O)C5(C)C4CCC3(C)C1C2C (some centres undefined) | . | . | . | . | -2%[17.1 µM]
Cn1c([C@H]2CCN(Cc3ccc(F)c(F)c3)C2)nc2ccccc21 | 50µM* | -16%[70.6 µM] | ? | i | 4%[88.5 µM]
COc1ccc(NC(=O)CCc2ccc3c(c2)CN(C(=O)NC(C)C)CCO3)cn1 | 79µM* | -30% | -10% | i | i
Nc1ccc2ncnc(N3CCCC3)c2c1 | ? | -9% | -22% | i | 2%
Cc1ccc(-c2ccccc2CN)c(C)c1 | 112µM* | . | 100µM* | . | 1%[88.5 µM]
Cc1cn2nc(C(=O)N3CCC(NC(=O)c4nccc5ccccc45)CC3)cc2c(=O)[nH]1 | ? | 20% | ? | i | 4%

Screening results from PubChem.
